Shiga inhibitor: Shiga toxin inhibition | AID 2315 | Vero cells, Shiga toxin protein synthesis inhibition reporter | 290,000 compounds, 9.2% hits | inhibition, % at 38.7 µM; in the data active = inhibition mostly above about 28%, no sharp cut-off; inactive = mostly below about 43%; note: 0% is about no effect
Pf growth 96h: P. falciparum growth inhibition at 96 hours; P. falciparum luciferase reporter growth, 96 h; Potency, µM (top dose mostly 28.7 µM), inactives show at the highest dose activity change, negative = inhibition, usual class: inhibitors; 320,000 compounds, 6.9% hits; AID 504834; note: potency is the fitted concentration of half-maximal effect; % is set by controls: 0 for no effect and ±100 for the full control effect
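96 h incubation, 37 C, 5% CO2, of luciferase-reporter P. falciparum-infected RBCs (2% hematocrit, 0.05% parasitemia final) with test compounds; endpoint luminescence.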
CHX counter: affects cycloheximide protein synthesis inhibition readout, counter-screen | cell reporter, cycloheximide protein synthesis inhibition counterscreen | max response, % | 300,000 compounds, 12% hits | AID 2314; in the data active = max response mostly above about 13%, no sharp cut-off; inactive = mostly below about 14%; note: read at 38.3 µM for the half of the compounds with a filed dose; 0% is about no effect
AMA1-RON2 inh: disrupts binding of P. falciparum AMA1 to RON2. AID 720542. 360,000 compounds, 0.2% hits. AlphaScreen AMA1-biotinylated RON2 peptide binding. Potency, µM (highest dose often 58.2 µM), for the others: top-dose activity change, negative = inhibition, most hits filed as inhibitors;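 note: potency is the fitted concentration of half-maximal effect; 0% = vehicle wells and -100% = peptide control; nearly all actives have a fitted effect of over 45% in size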
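AMA1 (3D7) with his tag at 25 nM final met compounds first, then biotinylated RON2 peptide at 25 nM; detection used donor plus acceptor beads, 10 µg/mL apiece, read by AlphaScreen after 30 min at room temperature.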
HCV inh: HCV inhibition. Huh7.5.1 HCVcc-Cre infection, luciferase reporter, 44 h. AID 651820. 340,000 compounds, 3.4% hits. Potency, µM (doses to about 41.8 µM), without a hit: top-dose activity change, negative = inhibition, most hits filed as inhibitors; note: potency is the fitted concentration of half-maximal effect; % is set by controls: 0 for no effect and ±100 for the full control effect
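Cells (1,000/well) were plated 4 h before compound, then infected with HCVcc-Cre virus (~0.5 moi). After 44 h further culture, infection was read as luciferase luminescence following a 15 min substrate incubation at room temperature.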
Pf growth 48h: inhibits P. falciparum growth in the first generation, 48 h; P. falciparum luciferase growth in erythrocytes, 48 h; 310,000 compounds, 5.9% hits; Potency, µM (doses to about 28.7 µM), without a hit: top-dose activity change, negative = inhibition, most hits filed as inhibitors; note: potency is the fitted concentration of half-maximal effect; % is set by controls: 0 for no effect and ±100 for the full control effect
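Parasite viability was followed by luminescence of a genomically integrated firefly luciferase. Cultures held 0.1% parasitemia at 2% hematocrit (final), incubated under 5% CO2 at 37 C.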
Numbers without * were called inactive; ? = inconclusive; . = no result shown; + = active, no number; ! = not active in a repeat; [ ] = another dose, or the depositor's remark. Hits are enriched below; roughly 21% of the tested compounds scored in any of these assays. Unless noted, calls come from the whole dose curve; as a rule, active = well fitted curve in the direction sought with a large enough effect; inconclusive = small, poorly fitted or top-dose-only effect, or another doubt; inactive = no such curve, though single readings can be large; an effect the other way counts as inactive or inconclusive.

SMILES	Shiga inhibitor	Pf growth 96h	CHX counter	AMA1-RON2 inh	HCV inh	Pf growth 48h
CCOC(=O)N1CCC(=C2c3ccc(Cl)cc3CCc3cccnc32)CC1	-14.7	10.4µM*!	-4.4	-11.0%	?	11.7µM*
CCOc1ccc(N(C(=O)c2snc(C(N)=O)c2N)C(C(=O)NCC2CCCO2)c2ccc(C)o2)cc1 (configuration not stated)	46.9*	?	18.0*	-5.5%	3.9%	?
CCOc1ccccc1NC(=O)Nc1ccc(OC)nc1	-3.8	?	-3.3	-0.1%	?	?
CC(=O)Nc1ccc(C(=O)Nc2cccc(S(=O)(=O)N(C)c3ccccc3)c2)cc1	.	?	.	2.1%	?	9.28µM*
CCCSCCCNC(=O)c1ccc(C)c(NC(=O)C2=C(C)OCCS2)c1	-5.7	-15.4%	-0.4	-3.4%	-16.8%	?
O=C1C2C3C=CC(O3)C2C(=O)N1Nc1ccccc1 (configuration not stated)	.	.	.	22.6%	-0.8%	.
CC1=C(C(=O)OC2CCCCC2)C(c2ccc(N(C)C)cc2)NC(=O)N1 (configuration not stated)	-6.7	-5.4%	-1.5	-8.9%	?	4.5%
COCCSc1nc2sc3c(c2c(=O)n1-c1ccccc1)CCN(C)C3	27.8	?	0.3	16.3%	?	.
CCCC(C)NC(=O)c1cccc(Oc2ccccc2)c1 (configuration not stated)	59.9*	3.4%	23.4*	8.9%	-12.2%	5.2%
CC1=C(C(=O)OC2CCCCC2)C(c2ccc(C)o2)C2=C(CC(C)(C)CC2=O)N1 (configuration not stated)	-15.5	-18.3%	-1.9	15.2%	2.9%	11.7µM*
Cc1cnc(SCc2ccc(Cl)cc2Cl)[nH]c1=O	-9.1	30.9%	-2.7	-2.5%	8.4%	32.6%
COC(=O)C1=C(C)NC2=C(C(=O)CCC2)C1c1ccsc1 (configuration not stated)	-6.9	35.1%	-1.5	.	.	7.5%
CC(C)NC(=O)COc1coc(CN2CCN(c3cccc(Cl)c3)CC2)cc1=O	-6.8	11.7µM*	-3.1	-6.2%	3.1%	2.4%
O=C(Nc1cccc(S(=O)(=O)N2CCCCC2)c1)C1CC(=O)N(c2ccc3c(c2)OCCO3)C1 (configuration not stated)	-30.6	?	-2.9	-10.7%	12.6µM*	?
CCCNC(=O)C1(C)CCCN(C(=O)c2cccc(C(F)(F)F)c2)C1 (configuration not stated)	.	.	.	-3.9%	.	.
CCOC(=O)NN1C(=O)c2ccccc2NC1C (configuration not stated)	13.9	-15.7%	2.0	3.3%	3.2%	28.6%
CCCNC(=O)Cn1c(=O)n(C)c2ccccc21	-4.0	-19.7%	0.9	-13.5%	16.8%	-1.2%
CCOC(=O)/C=c1/s/c(=C/c2ccc3cc(OC)ccc3c2)c(=O)n1CC(=O)NCc1ccc2c(c1)OCO2	.	.	.	11.6%	0.8%	.
O=S1(=O)CC(N2CCCCC2)CN1C1CCCCC1 (configuration not stated)	.	.	.	0.0%	.	.
CSCCC(NC(=O)c1ccc(Cl)cc1Cl)C(=O)NCC(c1cccs1)N(C)C (configuration not stated)	.	.	.	-6.6%	-7.0%	.
O=C(CCC(=O)c1ccc(Cl)cc1)OCc1nc2ccsc2c(=O)[nH]1	.	19.3%	.	5.6%	17.3%	1.4%
c1ccc(Nc2ccc(Nc3ccccc3)cc2)cc1	.	?	.	15.8µM*	?	-15.2%
Cc1cc(OCc2cc(C(=O)N(Cc3nccn3C)C(C)C)no2)cc(C)c1Cl	55.4*	14.7µM*	26.2*	-7.1%	11.2µM*	-0.4%
CN1CCN(c2ccc(S(C)(=O)=O)cc2[N+](=O)[O-])CC1	1.9	11.7µM*	-2.2	-2.1%	35.5%	6.3%
CC(Sc1nc2sc3c(c2c(=O)n1-c1ccccc1)CCCC3)C(=O)O (configuration not stated)	-10.3	22.5%	-2.6	-0.6%	10.3%	0.0%
SMILES	Shiga inhibitor	Pf growth 96h	CHX counter	AMA1-RON2 inh	HCV inh	Pf growth 48h
Cc1noc(C)c1COc1cccc(C(=O)OCCOc2ccc(F)cc2)c1	51.9*	13.1µM*	26.0*	79.2%	-7.2%	?
CCCN1CCc2c(sc3nc(SCC)n(-c4ccccc4)c(=O)c23)C1	-3.0	0.262µM*	-1.4	-10.4%	-23.5%	1.31µM*
CCOC(=O)C1C(=O)N(C)C2(C)CC1c1ccccc1O2 (configuration not stated)	-4.4	?	-2.7	32.3%	7.3%	6.9%
Cc1nnc(C)n1/N=C/c1ccccc1	-15.2	47.6%	18.3	-6.9%	-8.9%	39.3%
CC(=O)Nc1ccc(NC(=O)c2c(C)nn(Cc3ccccc3)c2Cl)cc1	5.5	-28.5%	-2.7	14.2%	5.0%	5.6%
O=C(N/N=C/c1cccnc1)c1cc(-c2ccc(Cl)cc2)nc2ccccc12	.	.	.	-3.0%	-3.0%	.
c1ccc(-c2onc(-c3ccco3)c2-c2ccc3c(c2)OCO3)cc1	25.2	13.1µM*	5.8	29.4%	-8.5%	?
CCc1cc(C(=O)NC2CCCc3c2cnn3-c2ccc(F)cc2F)no1 (configuration not stated)	.	.	.	-2.6%	.	.
COc1ccccc1N1C(=O)CC(Sc2ccccc2N)C1=O (configuration not stated)	21.1	40.0%	11.3	8.6%	-13.5%	42.8%
Cc1cc(C)c(NC(=S)N(C)C)cc1C	36.3	0.0%	-4.2	12.3%	6.4%	1.4%
CCOC(=O)c1ccc(-n2ccnc2)c(NC(=O)c2ccc(C(C)(C)C)cc2)c1	-12.6	14.7µM*	-4.1	-18.2%	?	13.1µM*
CCOC(=O)c1sc(NC(=O)c2ccc(S(=O)(=O)N(C)C)cc2)cc1C	-10.8	5.22µM*	-0.8	-9.3%	11.2µM*	.
CCCNC(=O)NC(=O)CSc1nc2ccccc2c(=O)n1Cc1ccncc1	-0.2	13.1µM*	0.9	-18.7%	12.9%	?
COc1cccc(C(=O)NCCSc2ccc(C)cc2)c1	19.3	?	20.7*	0.0%	-20.1%	-13.6%
COc1cc(-c2coc3c(C(=O)NCc4ccc(N(C)C)cc4)cccc23)ccc1O	.	.	.	31.6µM*	.	.
Cc1cccc(OCC(=O)Nc2nnc(S(=O)(=O)N3CCc4ccccc43)s2)c1	-11.0	.	-11.1	.	.	.
O=C(COC(=O)C1CC1)NC(=O)c1ccccc1	.	11.9%	.	-0.9%	9.8%	16.3%
CC(=O)c1cccc(NC(=O)c2cnn(-c3ccccc3)c2C)c1	89.9*	97.7%	45.1*	-3.5%	-15.9%	97.2%
Cc1ccc(CN2C(=O)C3CCCN3c3ccc(S(=O)(=O)N4CCOCC4)cc32)cc1 (configuration not stated)	-8.2	1.65µM*	15.1	.	.	4.65µM*
COCc1nc(-c2ccc(-c3ccc(OC)cc3)nc2OC)no1	+	?	46.7*	-3.4%	?	11.4%
COC(=O)c1sc(NC(=S)NC(=O)c2cccc(C)c2)nc1C	21.4	73.1%	6.5	41.1%	2.9%	38.4%

Bioassay records (PubChem)
